Data reported in PubChem BioAssay (EPA / NIEHS).
Calls of active or inactive are those of the source. The calls were made as follows: active = hit-call score of the fitted dose curve at least 0.9, where 1 is the maximum; inactive = score below 0.9.

read-out: Apoptosis regulator Bcl-2 (Homo sapiens) (UniProt P10415); assay: LTEA_HepaRG_BCL2: Life Technologies and Expression Analysis (LTEA) Assay for Bcl-2 gene using HepaRG (AID 2283475); conditions: mRNA level, 48 h; actives raise or lower the signal;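 also: BCL2 transcript by TaqMan qRT-PCR normalised to ACTB GAPDH and POLR2A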
Description: LTEA_HepaRG is a cell based, multiplexed-readout assay that uses HepaRG, a human liver cell line, with measurements taken at 48 hours after chemical dosing on a 96-well plate.LTEA_HepaRG_BCL2 is one of 102 assay component(s) measured in the LTEA HepaRG cell culture assay. It is a marker of Cell proliferation, survival, death.Data from the assay component LTEA_HepaRG_BCL2 was analyzed into 1 endpoint. This assay endpoint, LTEA_HepaRG_BCL2, was analyzed with bidirectional fitting relative to DMSO as the negative control and baseline of activity. Using a type of inducible reporter, measures of mRNA induction for gain or loss-of-signal activity can be used to understand regulation of transcription factor activity. To generalize the intended target to other relatable targets, this assay endpoint is annotated to the cell cycle intended target family, where the subfamily is Cell proliferation, survival, death.
A total of 1060 chemcials from the ToxCast library were tested in eight-point concentration-response experiments. Cell culture and cytotoxicity assays were conducted at Thermo Fisher Scientific's Custom Services facility (Madison, WI). A single lot of human HepaRG cells (Thermo Fisher Scientific, Frederick, MD) was used for the cell culture experiments. 96-well format collagen type I coated plates of human HepaRG cells were prepared using established methods. Briefly, cryopreserved HepaRG cells were thawed, plated at a density of approximately 100,000 cells/well in HepaRG Thaw, Plate, and General Purpose media (HPRG770, Thermo Fisher Scientific), and incubated for 48 hours. 0.5% DMSO was selected as vehicle control to balance the requisite need of DMSO in HepaRG cultures to maintain differentiation (for example, baseline metabolism, proportions of hepatocytes vs. cholangiocytes), while enabling further hepatic receptor pathway activation (for example, PXR and CAR) in response to chemical exposure. 48 hours after plating, the culture medium was replaced with HepaRG Serum-Free Incudtion Media. Cells were exposed to each test chemical in duplicate and maintained in CO2 incubators for another 48 hours. Chemical plates were thawed to room temperature and 200x concentrations of treatment groups were prepared. 8-point conentration-reponse curves were made with the highest exposure at 100 uM, followed by half-log dilutions, all in 0.5% DMSO. Each test plate contained variouse controls, induction positive controls (1mM phenobarbital), cytotoxicity positive controls ([…] aflatoxin B1), vehicle controls (0.5% DMSO), and total lysis controls (0.5% DMSO). Cell morphology images were taken using an Essen IncuCyte FLR automated microscope, with six 96-well plates imaged in about 24 minutes. Images were captured and exported and JPEG files. Spent culture media was transfered to black-well plates for the LDH assay, and remaining media was sorted at -80 C for later use. Cells were treated with RLT buffer and frozen until shipped for gene expression analysis. Total RNA was isolated from the cell suspension in 75 uL of Buffer RLT (Qiagen, Germantown, MD 20874) by Quintiles/Expression Analysis (Durham, NC) using a custom isolation procedure. Total RNA from each plate well was transferred to a preamplification plate. Fluidigm's 96.96 Dynamic ArrayTM (Fluidigm, Amsterdam, the Netherlands) technology was used for gene expression analyses by quantitative reverse transcription polymerase chain reaction (qRT-PCR, performed by Quintiles/Expression Analysis, Durham, NC)89. Standard TaqManTM Assays (Applied Biosystems/ThermoFisher Scientific, Foster City, CA) were used to assess the expression of 93 genes selected based on their selectivity and sensitivity to important hepatic receptors known to be modulated by environmental chemicals; importance in human hepatocyte functionality; and hepatotoxicity. […]

Sequence of Apoptosis regulator Bcl-2 (Homo sapiens) (P10415 whole entry, looked up): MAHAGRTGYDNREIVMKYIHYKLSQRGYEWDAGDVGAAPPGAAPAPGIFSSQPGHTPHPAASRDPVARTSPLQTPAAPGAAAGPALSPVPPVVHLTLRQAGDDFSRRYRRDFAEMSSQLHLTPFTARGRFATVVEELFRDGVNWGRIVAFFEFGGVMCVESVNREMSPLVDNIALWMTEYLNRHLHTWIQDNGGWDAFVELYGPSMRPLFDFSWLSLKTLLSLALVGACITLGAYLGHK

AC50, active:
COc1ccc2sc(C(=O)Nc3nnn[nH]3)c(OC(C)C)c2c1 25.2 µM
CC(C)c1cccc(C(C)C)c1N1C(=O)c2ccc(O)cc2C1=O 86.2 µM
CCOC(=O)COc1ccc2c(c1)CC(NCC(O)c1cccc(Cl)c1)CC2 (stereo not given) 45.8 µM
Fc1ccccc1[C@@H](F)COC1CCC(Nc2ncnc3[nH]ncc23)CC1 (stereo not given in full) 30.7 µM
CCc1cc(SCc2sc(-c3ccc(C(F)(F)F)cc3)nc2CN2CCN(c3ccc(OC)cc3)CC2)ccc1OCC(=O)O 8.96 µM
CCOC(=O)c1ccc(C2CCC(NC[C@H](O)COc3ccc(O)c(NS(C)(=O)=O)c3)CC2)cc1 (stereo not given in full) 2.75 µM
CC(O)CN(CCN(CC(C)O)CC(C)O)CC(C)O (stereo not given) 12.7 µM
O=P(OC(CCl)CCl)(OC(CCl)CCl)OC(CCl)CCl 88.3 µM

outcome, inactive:
CCC(C)(C)C(=O)O[C@H]1C[C@@H](C)C=C2C=C[C@H](C)[C@H](CC[C@@H]3C[C@@H](O)CC(=O)O3)[C@H]21
Nc1nc2ncc(CNc3ccc(C(=O)N[C@@H](CCC(=O)O)C(=O)O)cc3)nc2c(=O)[nH]1
CCCN(C1CCN(C(=O)C2CCNCC2)CC1)[C@@H]1CCc2ccc(OC)cc2C1
Cn1c(=O)cc(Oc2ccc(F)cc2F)c2cnc(NCC(C)(C)O)nc21
CC(C)=CCCC(C)CCO (stereo not given)
O=c1[nH]c2ccc(S(=O)CCN3CCC(Cc4ccc(F)cc4)CC3)cc2o1 (stereo not given)
NC(=O)NO
C=CC(=C)CCC=C(C)C
Cc1ccc(S(=O)(=O)O)cc1C
CCCCC(CC)COC(=O)CCCCCCCCC(=O)OCC(CC)CCCC (stereo not given)
O=C(O)c1cccc(Oc2ccccc2)c1
CC(=O)OCCC(C)C
Cc1ccc(C)c(O)c1
CC1=CC(=O)CC(C)(C)C1
CN(C)c1ccc(N=NS(=O)(=O)O)cc1
O=c1n(CC2CO2)c(=O)n(CC2CO2)c(=O)n1CC1CO1 (stereo not given)
COC(=O)CC(=O)OC
CC[C@H](C)C(=O)O[C@H]1C[C@@H](C)C=C2C=C[C@H](C)[C@H](CC[C@@H]3C[C@@H](O)CC(=O)O3)[C@H]21
CC(C)=CCCC(C)=CC=O
Cc1ccc(N)cc1O
CCCCCCCCCCCCCCCO
CCOC(=O)CC(CC(=O)OCC)(OC(C)=O)C(=O)OCC
C=CCCCCCCCCC(=O)O
CC[C@H]1OC(=O)[C@H](C)[C@@H](O[C@H]2C[C@@](C)(OC)[C@@H](O)[C@H](C)O2)[C@H](C)[C@@H](O[C@@H]2O[C@H](C)C[C@H](N(C)C)[C@H]2O)[C@](C)(O)C[C@@H](C)C(=O)[C@H](C)[C@@H](O)[C@]1(C)O
O=C(O)c1cc(N=Nc2ccc(S(=O)(=O)Nc3ccccn3)cc2)ccc1O
Cc1c(-c2cccnc2)c2ccccc2n1CCCCC(=O)O
On1ccccc1=S
CC1(C)C(=O)N(Br)C(=O)N1Br
C1N2CN3CN1CN(C2)C3
O=C(O)CCN(C1(C(=O)NO)CCCC1)S(=O)(=O)c1ccc(Oc2ccc(F)cc2)cc1
COC(=O)c1ccccc1O
CC(C)CCCCCCCOC(=O)CCCCC(=O)OCCCCCCCC(C)C
